# Data reported in PubChem BioAssay AID651744 (Broad Institute, 2012).
# Among all 5,600 compounds or so, about 3,100 (55%) were called active. Another 3% or so got no clear call; they are omitted.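 Rule for the calls: active = mean loss of cell viability signal at or above a set limit, and enough replicates individually reaching it; inconclusive = meets only the mean limit or only the replicate share; inactive = meets neither condition.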 So high a share suggests a set chosen from earlier hits. Only a sample is shown.
# Assay: NIH/3T3 fibroblast cytotoxicity, confirmation, cytotoxicity control, cell-based, cherry-pick, single point, set 2 (AID 651744);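 note: 0% = median of neutral control wells and 100% = median of positive control wells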
# Details: NIH/3T3 viability, CellTiter-Glo ATP luminescence, 90 h; at 24.9 µM; stronger effect = higher value
row,SMILES,inhibition
1,N#Cc1ccc(-c2ccc3c(c2)[C@@H]2[C@@H](CCN2C(=O)Cc2ccncc2)[C@@H](CO)N3)cc1,14.4% (inactive)
2,C[C@H](CO)N1C[C@H](C)[C@@H](CN(C)Cc2ccc(-c3ccccc3)cc2)Oc2ccc(NC(=O)CCC(F)(F)F)cc2CC1=O,105% (active)
3,Cc1ccc(-c2cnc3c(c2)C(=O)N([C@@H](C)CO)C[C@@H](C)[C@H](CN(C)Cc2ccccc2F)O3)cc1,92.5% (active)
4,C[C@@H]1CN([C@@H](C)CO)C(=O)c2cc(NC(=O)Nc3ccc4c(c3)OCO4)ccc2O[C@@H]1CN(C)Cc1ccc(Oc2ccccc2)cc1,103% (active)
5,C[C@@H]1CN([C@H](C)CO)C(=O)c2cc(NC(=O)Nc3ccc(F)cc3)ccc2O[C@@H](C)CCCCO[C@H]1CN(C)Cc1ccc(Cl)c(Cl)c1,81.1% (active)
6,C[C@@H]1CCCCO[C@@H](CN(C)Cc2ccc(C(F)(F)F)cc2)[C@@H](C)CN([C@H](C)CO)C(=O)c2cc(NC(=O)Nc3ccccc3)ccc2O1,-8.84% (inactive)
7,C[C@@H]1CN([C@@H](C)CO)C(=O)Cc2cc(NC(=O)C3CCCCC3)ccc2O[C@@H]1CN(C)Cc1ccc(C(=O)Nc2ccccc2N)cc1,59.4% (active)
8,O=C(C[C@@H]1C[C@@H]2c3cc(NC(=O)c4ccc5c(c4)OCO5)ccc3O[C@@H]2[C@@H](CO)O1)NCc1ccc(Cl)cc1,14.5% (inactive)
9,OC[C@H]1[C@H](c2ccc(-c3cccc(F)c3)cc2)[C@@H]2CN(Cc3cncnc3)CCCCN12,31.7% (active)
10,COc1ccc(NC(=O)Nc2ccc3c(c2)C(=O)N([C@H](C)CO)C[C@@H](C)[C@H](CN(C)Cc2ccc(Cl)c(Cl)c2)OCCCC[C@@H](C)O3)cc1,-0.512% (inactive)
11,COc1ccc(NC(=O)N(C)C[C@H]2OCCCC[C@H](C)Oc3ccc(NC(=O)Nc4ccc(C(F)(F)F)cc4)cc3C(=O)N([C@@H](C)CO)C[C@@H]2C)cc1,20.7% (inactive)
12,CCC(=O)N1CC[C@@H]2[C@@H](CO)N(C)c3ccc(-c4ccc(F)cc4)cc3[C@@H]21,12.2% (inactive)
13,C[C@H](CO)N1C[C@H](C)[C@H](CN(C)S(=O)(=O)c2cccc(F)c2)Oc2ncc(/C=C/c3ccccc3)cc2C1=O,76% (active)
14,CC(=O)N1CC[C@@H]2[C@H](CO)Nc3ccc(C#Cc4ccccc4F)cc3[C@@H]21,33.2% (active)
15,Cc1cccc(-c2ccc([C@@H]3[C@H](CO)N4CCCCN(C(=O)c5ccc6c(c5)OCO6)C[C@@H]34)cc2)c1,105% (active)
16,CCC(=O)N1CC[C@@H]2[C@@H](CO)N(C)c3ccc(-c4cccc(OC)c4)cc3[C@@H]21,-5.88% (inactive)
17,CNC[C@H]1OCCCC[C@@H](C)Oc2ccc(NS(C)(=O)=O)cc2C(=O)N([C@H](C)CO)C[C@H]1C,-29.3% (inactive)
18,C[C@H](O)C#Cc1ccc([C@@H]2[C@H]3CN(S(=O)(=O)c4ccccc4)CCCCN3[C@H]2CO)cc1,25.4% (inactive)
19,COc1ccc(S(=O)(=O)Nc2ccc3c(c2)C(=O)N([C@@H](C)CO)C[C@H](C)[C@H](CN(C)Cc2ccc(C(F)(F)F)cc2)O3)cc1,35.2% (active)
20,O=C(C1CCC1)N1CCCCN2[C@H](CO)[C@H](c3ccc(-c4ccncc4)cc3)[C@@H]2C1,-9.25% (inactive)
21,CCCC#Cc1ccc([C@H]2[C@H](CO)N3CCCCN(C(=O)c4ccc5c(c4)OCO5)C[C@@H]23)cc1,85.9% (active)
22,O=C(c1ccc(F)cc1)N1CCCCN2[C@H](C1)[C@@H](c1ccc(C#CC3(O)CCCC3)cc1)[C@@H]2CO,18% (inactive)
23,C[C@H]1CN([C@@H](C)CO)S(=O)(=O)c2ccc(C#CCN(C)C)cc2O[C@@H]1CN(C)Cc1ccc(F)cc1,105% (active)
24,C[C@@H]1CN([C@@H](C)CO)S(=O)(=O)c2ccc(C#Cc3ccc(F)cc3)cc2O[C@H]1CN(C)C(=O)NC1CCCC1,90.7% (active)
25,C[C@@H]1CCCCO[C@H](CN(C)C(=O)Nc2cccc3ccccc23)[C@H](C)CN([C@H](C)CO)C(=O)c2cc(NS(=O)(=O)c3cccs3)ccc2O1,2.06% (inactive)
26,O=C(c1cccnc1)N1CCCCN2[C@@H](CO)[C@H](c3ccc(C#Cc4ccccc4)cc3)[C@@H]2C1,66.5% (active)
27,O=C(Nc1ccccc1F)N1CCCCN2[C@H](CO)[C@@H](c3ccc(-c4cccnc4)cc3)[C@H]2C1,14.6% (inactive)
28,O=C(Nc1ccccc1)N1CCCCN2[C@H](CO)[C@@H](c3ccc(C#Cc4ccccn4)cc3)[C@H]2C1,9.74% (inactive)

row,SMILES,inhibition
1,CS(=O)(=O)N1[C@@H](C#N)[C@H](c2ccc(C#CC3CCCCC3)cc2)[C@@H]1CO,75.2% (active)
2,C[C@@H]1CN([C@@H](C)CO)S(=O)(=O)c2ccc(-c3cccc(F)c3)cc2O[C@@H]1CN(C)S(=O)(=O)c1ccccc1,57.2% (active)
3,COc1ccc(NC(=O)Nc2ccc3c(c2)C(=O)N([C@H](C)CO)C[C@H](C)[C@H](CN(C)S(=O)(=O)c2ccc(Cl)cc2)OCCCC[C@H](C)O3)cc1,3.56% (inactive)
4,COc1ccc(CN(C)C[C@H]2Oc3ccc(NS(=O)(=O)c4ccc(Cl)cc4)cc3CC(=O)N([C@@H](C)CO)C[C@H]2C)cc1,36.9% (active)
5,C[C@H](CO)N1C[C@H](C)[C@@H](CN(C)S(=O)(=O)c2cccc(F)c2)OCc2ccccc2-c2c(n(C)c3ccccc23)C1=O,4.71% (inactive)
6,Cc1ccc(S(=O)(=O)N2C[C@@H](O)COC[C@@H]3O[C@H](CC(=O)NCc4ccc(Cl)c(Cl)c4)CC[C@H]32)cc1,8.83% (inactive)
7,C[C@@H]1CN([C@H](C)CO)C(=O)c2cc(NS(=O)(=O)c3ccc(Cl)cc3)ccc2O[C@@H](C)CCCCO[C@H]1CN(C)Cc1ccccc1,103% (active)
8,CCC(=O)N1CCCCN2[C@H](C1)[C@@H](c1ccc(/C=C/c3ccccc3)cc1)[C@@H]2CO,103% (active)
9,COCC(=O)N1[C@H](CO)[C@@H](c2ccc(C#Cc3ccccc3F)cc2)[C@@H]1C#N,19.1% (inactive)
10,C[C@H](CO)N1C[C@H](C)[C@H](CN(C)S(=O)(=O)c2ccc(F)cc2)OCCCC[C@H](C)Oc2ccc(NS(=O)(=O)c3ccc(Cl)cc3)cc2C1=O,18.4% (inactive)
11,CC(C)CC#Cc1ccc2c(c1)O[C@H](CN(C)Cc1cccnc1)[C@H](C)CN([C@@H](C)CO)S2(=O)=O,97% (active)
12,O=C(c1ccccc1F)N1C[C@H]2[C@@H](c3ccccc31)[C@@H](CO)N2C(=O)c1ccc(F)cc1,9.61% (inactive)
13,C[C@H](CO)N1C[C@H](C)[C@H](CN(C)C(=O)Nc2ccc(C(F)(F)F)cc2)OCCCC[C@H](C)Oc2ccc(NC(=O)C3CCCCC3)cc2C1=O,-9.18% (inactive)
14,C[C@H](CO)N1C[C@H](C)[C@H](CN(C)Cc2ccc(C(F)(F)F)cc2)Oc2ccc(NS(=O)(=O)c3ccc(Cl)cc3)cc2C1=O,101% (active)
15,C[C@@H]1CN([C@H](C)CO)C(=O)c2cc(-c3cncnc3)cnc2O[C@H]1CN(C)C(=O)Nc1ccc2c(c1)OCO2,2.69% (inactive)
16,C[C@H](CO)N1C[C@H](C)[C@@H](CN(C)Cc2ccc(C(F)(F)F)cc2)OCCCC[C@H](C)Oc2ccc(NC(=O)C3CCCCC3)cc2C1=O,22.4% (inactive)
17,C[C@H]1CN([C@@H](C)CO)S(=O)(=O)c2ccc(C3=CCCCC3)cc2O[C@@H]1CN(C)Cc1ccccc1,106% (active)
18,COc1ccccc1-c1ccc2c(c1)O[C@@H](CN(C)C)[C@H](C)CN([C@H](C)CO)S2(=O)=O,19.5% (inactive)
19,CN1C(=O)c2cc(NC(=O)Nc3ccccc3F)ccc2OC[C@H]2O[C@H](CC(=O)NCc3ccc(-c4ccccc4)cc3)CC[C@H]21,23% (inactive)
20,O=C(c1ccncc1)N1CCCCN2[C@H](CO)[C@H](c3ccc(-c4ccccc4)cc3)[C@H]2C1,5.4% (inactive)
21,N#C[C@@H]1[C@@H](c2ccc(C#Cc3cccc(F)c3)cc2)[C@@H](CO)N1C(=O)C1CCC1,22.8% (inactive)
22,C[C@@H]1CN([C@@H](C)CO)C(=O)CCCn2cc(nn2)CO[C@@H]1CN(C)S(=O)(=O)c1ccccc1F,-3.5% (inactive)
23,C[C@H]1CCCCO[C@@H](CN(C)S(=O)(=O)c2cccs2)[C@@H](C)CN([C@@H](C)CO)C(=O)c2cc(NS(=O)(=O)c3ccc(Cl)cc3)ccc2O1,11.8% (inactive)
24,C[C@@H]1CN([C@@H](C)CO)S(=O)(=O)c2ccc(C#CCC3CCCC3)cc2O[C@H]1CN(C)C(=O)CC1CC1,104% (active)
25,C[C@@H]1CCCCO[C@H](CN(C)C(=O)CCC(F)(F)F)[C@H](C)CN([C@H](C)CO)C(=O)c2cc(NS(C)(=O)=O)ccc2O1,4.09% (inactive)
26,CN(C)C(=O)c1ccc(-c2ccc3c(c2)[C@H]2[C@H](CCN2C(=O)c2ccc4c(c2)OCO4)[C@H](CO)N3)cc1,-8.51% (inactive)
27,C[C@H]1CN([C@@H](C)CO)C(=O)c2cc(C#CC3CCCCC3)cnc2O[C@H]1CN(C)S(=O)(=O)c1ccccc1,62.7% (active)
